# Screening data as filed in PubChem.
# Shown are actives, neighbours in structure and some others; about 0.75% of the full set was active somewhere.
# TSHR antag = antagonists of human thyroid stimulating hormone receptor; P16473; TSHR-expressing cells, TSH-stimulated cAMP HTRF, 2 h; hits give low values; activity change, negative = inhibition, % at 11.5 µM; actives 0.2% (n = 330,000); AID 504810;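 active means activity change below a set negative limit, meaning inhibition stronger than a set level, cut at about -70% in these data; inconclusive means activity change between two set negative limits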; further: on the % scale 0 is the no-effect control and ±100 the full control effect
#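 Competitive HTRF cAMP read-out (cryptate anti-cAMP antibody, cAMP-d2; 30 min, room temperature) in freshly harvested TSHR cells. Compounds added before TSH at EC80 (4nM final), followed by 2 hours' incubation at 37 deg C.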
# PKM2 act = PKM2 (human) enzyme activation | actives 0.34% (n = 260,000) | purified PKM2, Kinase-Glo ATP luminescence, activation; response scale: 0% is enzyme alone, no compound | Potency, µM (highest dose often 57.5 µM), inactives show top-dose activation, hits mostly activators; further: potency means the concentration at half of the fitted maximal effect; on the % scale 0 is the no-effect control and ±100 the full control effect; nearly all actives have a fitted effect of over 55% in size
# Target sequence (P14618 whole entry, looked up): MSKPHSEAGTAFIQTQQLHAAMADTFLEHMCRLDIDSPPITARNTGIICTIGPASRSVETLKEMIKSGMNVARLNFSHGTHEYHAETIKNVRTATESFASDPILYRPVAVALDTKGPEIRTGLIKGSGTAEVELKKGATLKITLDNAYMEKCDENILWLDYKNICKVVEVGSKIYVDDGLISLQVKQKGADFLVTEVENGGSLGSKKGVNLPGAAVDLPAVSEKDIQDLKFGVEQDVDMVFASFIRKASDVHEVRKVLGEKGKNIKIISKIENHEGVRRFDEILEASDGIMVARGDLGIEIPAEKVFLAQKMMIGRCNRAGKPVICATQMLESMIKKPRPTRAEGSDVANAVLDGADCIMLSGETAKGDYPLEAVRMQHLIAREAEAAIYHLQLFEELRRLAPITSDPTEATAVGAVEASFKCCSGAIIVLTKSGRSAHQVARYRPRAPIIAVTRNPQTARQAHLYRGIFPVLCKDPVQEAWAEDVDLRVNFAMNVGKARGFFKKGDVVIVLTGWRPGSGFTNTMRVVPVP
#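 Purified hPK-M2 (>95% pure) converted ADP (0.1 mM final) to ATP with 0.5 mM PEP in 50 mM imidazole pH7.2, KCl, MgCl2, Tween 20, BSA; 1 h at room temperature. ATP detected by Kinase-Glo luminescence.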
# TCR activator = T cell receptor activation; primary human leukocytes, anti-CD3, IL-2 HTRF, 48 h; Potency, µM (series often up to 9.22 µM), inactives show at the top dose activation of IL-2 secretion, most hits filed as activators; 330,000 tested, under 10 active; further: % of control where 0% means no effect
#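 TCR engagement came from a-CD3 beads alone, with compounds added to primary human leukocytes for 48 hr. Secreted IL-2 bridged europium cryptate- and d2-labelled anti-IL-2 antibodies, giving FRET emission at 665nm after 320nm excitation.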
# uPA surface inh = cell surface uPA generation inhibition. cell surface uPA generation assay, qHTS. Potency, µM (doses to about 38.3 µM), inactives show at the top dose activity change, negative = inhibition, hits mostly inhibitors. actives 0.31% (n = 330,000). AID 540303; active means well fitted inhibition curve with a large enough effect; inconclusive means small, poorly fitted or top-dose-only effect; inactive means no such curve, though single readings can be large or run the other way; tested in mouse RAW 264.7 cells; further: potency means the concentration at half of the fitted maximal effect; on the % scale 0 is the no-effect control and ±100 the full control effect; nearly all actives have a fitted effect of over 55% in size
# * marks the source's active call; other numbers are inactive results; ? = inconclusive; / = no result shown; [ ] = remark or other dose. Unless noted, the call rests on the fitted dose curve; in most records, active means well fitted curve in the direction sought with a large enough effect; inconclusive means small, poorly fitted or top-dose-only effect, or another doubt; inactive means no such curve, though single readings can be large; an effect the other way counts as inactive or inconclusive.
SMILES,TSHR antag,PKM2 act,TCR activator,uPA surface inh
CC(=O)c1cnc2nc(C(F)(F)F)nn2c1C,-7.0,10.6%,-2.3%,9.8%
COc1ccc(C(=O)NCCNc2ncc(C(F)(F)F)cc2Cl)cc1[N+](=O)[O-],-10.4,1.8%,-1.9%,-2.0%
CC(=O)Nc1ccccc1NS(=O)(=O)c1ccccc1[N+](=O)[O-],17.5,39.8µM*,-3.4%,2.1%
CCC(C)NC(=O)CN1C(=O)CSc2ccc(S(=O)(=O)N3CCCC3)cc21 (stereo not drawn),-125.0*,/,-6.8%,-6.5%
Cc1cccc(N2CCN(C(=O)CN3C(=O)NC(C)(C4CC4)C3=O)CC2)c1C (stereo not drawn),3.4,/,-6.2%,7.1%
CCOc1ccc(Br)cc1C1=CC(=O)C[C@H](c2ccc(OC)cc2)C1,7.7,/,-1.4%,2.82µM*
O=C(NCCCN1CCOCC1)c1ccc2c(c1)N(Cc1ccc(Cl)cc1)C(=O)c1ccccc1S2=O (stereo not drawn),-97.3*,0.8%,-8.1%,-7.3%
CCC(C)(C)c1ccc(OCCCC[n+]2cccc(C)c2C)c(C(C)(C)CC)c1,-6.1,-0.1%,-3.0%,8.91µM*
Cc1cccc(N(C)S(=O)(=O)c2cc3c(cc2C)n(C)c(=O)c(=O)n3C)c1,-11.3,10µM*,0.2%,?
Cc1ccc(C(=O)NCCNc2ncc(C(F)(F)F)cc2Cl)cc1[N+](=O)[O-],-112.8*,9.5%,-0.4%,-1.5%
CCN1/C(=C/c2cccc[n+]2C)Sc2ccc(OC)cc21,-16.3,/,-1.3%,?
O=C(NCCCN1CCCC1)c1ccc2c(c1)N(Cc1ccccc1F)C(=O)c1ccccc1S2=O (stereo not drawn),-4.6,0.9%,-4.8%,-26.1%
CC(C)NC(=O)CN1C(=O)CSc2ccc(S(=O)(=O)N3CCCC3)cc21,21.7,/,-3.1%,1.7%
O=c1c2ccccc2oc2ccc(C#CC3(O)CCCCC3)cc12,/,/,-10.9%,2.82µM*
CCN1CCN(c2ccc(NC(=O)c3ccccc3F)cc2Cl)CC1,-3.0,-3.3%,-1.4%,-4.2%
CCN(c1ccccc1)S(=O)(=O)c1ccc(C(=O)N(CCCN(C)C)c2nc3c(C)cccc3s2)cc1,-1.1,-1.6%,-5.9%,-1.2%
O=C(O)/C(=C\c1ccc2ccccc2c1)c1cccc2ccccc12,/,/,2.9%,0.0%
CCOC(=O)c1[nH]c(C)c(C(=O)Nc2ccc(C)cc2C)c1C,1.9,-10.7%,3.6%,2.51µM*
COc1ccc(C(CC(=O)N2CCCC2)c2c(OC)cc(OC)c3c(-c4ccccc4)cc(=O)oc23)cc1 (stereo not drawn),-5.2,-1.8%,0.6%,-9.2%
O=C(CSc1c2c(nc3cc(Cl)ccc13)CCCC2)NCCCN1CCOCC1,-4.0,1.2%,-3.8%,?
CC(=O)Nc1ccc(S(=O)(=O)N2CCN=C2SCc2cccnc2)cc1,-0.3,15.8µM*,-8.4%,-4.6%
O=C(NCc1ccc(Cl)cc1)c1n[nH]c([N+](=O)[O-])c1Cl,12.3,8.9%,-1.4%,-12.3%
Cc1nc(-c2cccc(NC(=O)c3ccc(-n4nccc4C)cc3)c2)cs1,-72.1*,/,3.3%,-0.6%
C/C(=N\NC(=O)c1cccc(N/N=C(\C)c2cc(O)ccc2O)c1)c1cc(O)ccc1O,0.6,?,-4.1%,-11.3%
CCNc1oc(/C=C/c2ccc(OCC)cc2)nc1C#N,-4.3,-4.7%,1.3%,3.16µM*
SMILES,TSHR antag,PKM2 act,TCR activator,uPA surface inh
COC(C/C=C/[C@H](O)[C@@H](C)OCc1ccccc1)OC,/,/,-3.5%,3.8%
Cc1ccc(SCCC(=O)N2CCN(S(=O)(=O)c3ccccc3)CC2)cc1,-14.0,/,-30.5%,6.0%
Cc1cccc(CCN2C(N(C)C)=NC[C@@H]2Cc2ccccc2)c1,3.9,/,-1.6%,10µM*
Cc1ccc(NC(=O)c2cc(-n3cnnc3)ccc2Cl)cc1,-5.4,-0.2%,-7.2%[46.1 µM],/
O=Nc1c(O)c2ccccc2c2ccccc12,/,/,3.5%,5.62µM*
O=C(NCCCN1CCOCC1)c1ccc2c(c1)N(Cc1c(F)cccc1Cl)C(=O)c1ccccc1S2,-24.0,/,0.0%,4.47µM*
O=C(C[C@H]1C[C@H](C(=O)N2CCOCC2)[C@@]2(CCC3CCCC3)c3[nH]c4ccc(Cl)cc4c3CCN2C1=O)NCCCn1ccnc1,7.2,/,-6.2%[46.1 µM],12.6µM*
CS(=O)(=O)c1nc(-c2ccc(Br)cc2)cc(-c2ccccc2)c1C#N,?,4.3%,/,-5.3%
C/C(=N/NC(=O)CNC(=O)/C=C/c1ccco1)c1ccc(Cl)cc1,-5.0,25.1µM*,12.5%,-2.6%
CCCc1ccc(-c2cc(C(=O)N3CCN(c4ccccn4)CC3)c3ccccc3n2)cc1,-18.3,-4.8%,0.9%,7.08µM*
COc1ccc([C@H]2CC(=O)C=C(c3cc(C)ccc3F)C2)cc1,-31.7,/,7.2%,?
CCOc1ccccc1N1CCN(C(=O)CCCN2C(=O)c3cccc4cccc(c34)C2=O)CC1,-81.0*,-3.9%,2.0%[46.1 µM],-1.1%
COc1ccc([C@]23Cc4cc(OC)c(OC)cc4C(O2)C2=C(CCCC2=O)O3)cc1,/,4.6%[11.5 µM],/,/
Cc1cc2c(cc1S(=O)(=O)N(C)c1ccccc1)n(C)c(=O)n2C,-3.6,12.6µM*,/,-2.0%
CCCCNc1c(-c2ccc(-c3ccc(OC)cc3)c(OC)c2)nc2ccccn12,-30.3,/,-7.2%,12.6µM*
O=C(Nc1ccc2ccccc2n1)c1ccccc1Cl,-0.9,/,-0.5%,?
Cc1onc(-c2ccccc2)c1C(=O)O/N=C(\N)c1ccc([N+](=O)[O-])o1,-11.6,-0.8%,7.2%,4.47µM*
COC(=O)[C@@H]1C[C@@]2(O)[C@H](O)[C@H](O)[C@H](O)C[C@H]2N1Cc1ccc(N2CCN(C)CC2)cc1,/,0.5%,/,/
CCCC/C(O)=C1\C(=O)CCCC1=NCCc1c(C)[nH]c2ccc(OC)cc12,-0.4,1.8%,-6.6%,3.6%
CCCCNc1c(-c2ccc(SC(C)CC)c(OC)c2)nc2ccc(Cl)cn12 (stereo not drawn),-14.9,/,-12.2%,2.0%
O=C(NCc1ccc(F)cc1)N1CCN(S(=O)(=O)c2ccccc2F)CC1,-3.3,11.2µM*,-3.4%,3.8%
COc1cc(OC)c(OC)cc1/C=C1\CC(C)C/C(=C\c2cc(OC)c(OC)cc2OC)C1=O (stereo not drawn),-5.0,/,-2.5%,8.91µM*
O=c1cc(-c2ccccc2)[nH]c2ccc(F)cc12,-6.1,0.7%,-5.3%,0.398µM*
COc1ccccc1Cn1c(=S)[nH]c2cc(C(=O)N3CCN(c4ccccc4OC)CC3)ccc2c1=O,6.0,/,0.5%,12.9%
COc1ccc(C(CC(=O)N2CCOCC2)c2c(OC)cc(OC)c3c(-c4ccccc4)cc(=O)oc23)cc1 (stereo not drawn),-82.0*,23.0%,-2.0%,12.9%
COc1ccc2c(c1)N(C)/C(=C/c1cccc[n+]1C)S2,-14.5,/,-1.4%,7.94µM*
CC(C)(C)C(=O)Nc1ccc(-c2nnc3n2CCCCC3)cc1,-0.6,3.6%,4.1%,10.2%
O=[N+]([O-])c1nn(-c2ccc(Cl)cc2)n(O)c1=NCc1ccncc1,-9.0,6.2%,-2.4%,12.6µM*
